Article PMC5540273 (PLoS ONE, 2017)

Test system: T1, p38-alpha
T1 construct: gene MAPK14
Details: concentration: 1 μM, replicates: in singlicate; n = 1
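Also: KINOMEscan kinase panel screen.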

Q: For CCn1c(-c2nonc2N)nc2c(C#CC(C)(C)O)ncc(OCCCCN)c21.O=C(O)C(F)(F)F.O=C(O)C(F)(F)F [GSK507274], which “%Inh” value is on record?
A: 0%

Q: Which “%Inh” value does the source give for COc1cc2c(cc1OCCN1CCNCC1)ncc1c3ccc(C#N)cc3[nH]c21 here?
A: 9%

Q: COc1cccc(C(=O)Nc2cccc(Oc3ccc4nc(NC(=O)C5CC5)cn4n3)c2)c1 was tested. Which “%Inh” value did it give?
A: 15%

Q: FC(F)(F)c1ccc(/C=C/c2cncnc2Nc2ccc3[nH]c(Cc4ccccc4)nc3c2)cc1 [GW709199] was tested. Which “%Inh” value did it give?
A: 0%

Q: For Cc1cccc(Nc2nc(N[C@H]3CCNC3)ncc2C(N)=O)c1.Cl [GSK2197149], which “%Inh” value is on record?
A: 0%

Q: NCCCC(NC(=O)c1cc(Br)c(-c2ccnc3[nH]ccc23)s1)c1ccccc1.O=C(O)C(F)(F)F.O=C(O)C(F)(F)F (centres unmarked) [GSK1287544] was tested. Which “%Inh” value did it give?
A: 0%

Q: For CC(C)(C)c1ccc2nccc(Nc3cccc(O)c3)c2c1 [GW856795], which “%Inh” value is on record?
A: 0%

Q: With c1ccc(-c2n[nH]cc2Nc2ccnc3ccccc23)nc1 [GW694077] as the compound, how does the “%Inh” value read?
A: 2%

Q: With COc1cccc(NC(=O)NC2CCN(c3ccnc(Nc4cc(OC)c(OC)c(OC)c4)n3)C2)c1 (centres unmarked) [GSK1379763] as the compound, how does the “%Inh” value read?
A: 24%

Q: For COC(=O)Nc1nc2ccc(Oc3ccc(NC(=O)Nc4cc(C(F)(F)F)ccc4F)cc3)cc2n1C.Cl [GW692089], which “%Inh” value is on record?
A: 57%

Q: How did the “%Inh” value turn out when COc1cccc(C2=C(Nc3ccc(Cl)c(C(=O)O)c3)C(=O)NC2=O)c1 [SB-390769] was run?
A: 12%

Q: Which “%Inh” value does the source give for COc1cc(Nc2nccc(-c3c(-c4cccc(NC(=O)c5c(F)cccc5F)c4)nn4ccccc34)n2)cc(OC)c1OC [GSK323521] here?
A: 0%

Q: Which “%Inh” value does the source give for Cn1cc(-c2[nH]c3cc(NC(=O)[C@H](N)C4CCCCC4)cc4c3c2C=NNC4=O)cn1 here?
A: 0%

Q: For Nc1ncc(-c2cccnc2)c2scc(-c3ccc4c(c3)CCN4C(=O)Cc3ccccc3)c12 [GSK683281], which “%Inh” value is on record?
A: 4%

Q: Which “%Inh” value does the source give for CCCCc1nn2ncccc2c1-c1ccnc(Nc2ccc(N3CCN(C)CC3)cc2)n1 [GW684941] here?
A: 94.2%

Q: For O=C(Nc1n[nH]c2cc(-c3ccoc3)ccc12)C1CC1 [SB-738481], which “%Inh” value is on record?
A: 0%

Q: Cl.c1ccc(-c2ccc3c(Nc4ccc5[nH]ncc5c4)ccnc3c2)nc1 [GW440137] was tested. Which “%Inh” value did it give?
A: 8%

Q: With Cn1cc(-c2ccc3c(c2)CCN3C(=O)Cc2cccc(Cl)c2)c2c(N)ncnc21 [GSK2606590] as the compound, how does the “%Inh” value read?
A: 0%

Q: How did the “%Inh” value turn out when COc1cccc(-c2ccc3c(NC(=O)C4CC4)n[nH]c3n2)c1 [SB-710903] was run?
A: 23%

Q: How did the “%Inh” value turn out when Nc1ncc(-c2ccc3nccc(-c4ccncc4)c3c2)cc1S(=O)(=O)N1CCOCC1 [GSK1627798] was run?
A: 0%

Q: COc1cc(Nc2nccc(N3CCC(NC(=O)Nc4cccc(C(C)=O)c4)C3)n2)cc(OC)c1OC (centres unmarked) [GSK1379753] was tested. Which “%Inh” value did it give?
A: 0%

Q: How did the “%Inh” value turn out when COCCOCCOc1cc2ncc3c4ccc(C#N)cc4[nH]c3c2cc1OC was run?
A: 1%

Q: Which “%Inh” value does the source give for COc1ccc(Nc2nccc(NCCNC(=O)c3cc4ccccc4s3)n2)cc1 [GSK1379896] here?
A: 13%

Q: How did the “%Inh” value turn out when COC(=O)Nc1nc2cc(Oc3ccc(NC(=O)Nc4cc(C(F)(F)F)ccc4F)cn3)ccc2[nH]1.Cl.Cl [GW681170] was run?
A: 70%

Q: With O=C(Nc1n[nH]c2nc(-c3ccc(O)cc3)ccc12)C1CC1 [SB-710363] as the compound, how does the “%Inh” value read?
A: 0%

Test system: T2, p38-beta
T2 construct: gene MAPK11
Details: concentration: 1 μM, replicates: in singlicate; n = 1

Q: With Nc1n[nH]c2cnc(-c3ccccc3)cc12 [SB-642124] as the compound, how does the “%Inh” value read?
A: 0%

Q: For CN(c1ccc(NC(=O)Nc2cc(C(F)(F)F)ccc2F)cc1)c1ccnc(Nc2ccc(S(N)(=O)=O)cc2)n1 [GW809893], which “%Inh” value is on record?
A: 88%

Q: With CC(C)c1nc(-c2cccc(NS(=O)(=O)c3c(F)cccc3F)c2F)c(-c2ccnc(Nc3ccc(N4CCOCC4)nc3)n2)s1 [GSK2008607] as the compound, how does the “%Inh” value read?
A: 51%

Q: For O=C(Nc1cccc(-c2nn3ncccc3c2-c2ccnc(Nc3ccccc3)n2)c1)c1c(F)cccc1F [GSK198271], which “%Inh” value is on record?
A: 99.2%

Q: O=C(Nc1ccccc1F)NC1CCN(c2ccnc(Nc3ccc(F)cc3)n2)CC1 [GSK1379800] was tested. Which “%Inh” value did it give?
A: 0%

Q: For Cl.c1ccc(-c2ccc3c(Nc4ccc5[nH]ccc5c4)ccnc3c2)nc1 [GW440138], which “%Inh” value is on record?
A: 0%

Q: Which “%Inh” value does the source give for COc1ccc(CNC(=O)NC2CCN(c3ccnc(Nc4ccc(F)cc4)n3)CC2)cc1 [GSK1379788] here?
A: 0%

Q: How did the “%Inh” value turn out when CN(C)Cc1ccc(-c2ccc3c(Nc4ccc(Oc5ccccn5)cc4)ccnc3c2)o1 [GW567148] was run?
A: 0%

Q: With CNC(=O)c1ccccc1Nc1nc(Nc2ccc(N3CCOCC3)cc2)ncc1Cl.Cl [GSK1576028] as the compound, how does the “%Inh” value read?
A: 2%

Q: CCS(=O)(=O)c1ccc(OC)c(Nc2nccc(-c3c(-c4cccc(NC(=O)c5c(F)cccc5F)c4)nn4ncccc34)n2)c1 [GSK326180] was tested. Which “%Inh” value did it give?
A: 99.6%

Q: For c1ccc(Oc2ccc(Nc3ccnc4cc(-c5ccc(CNCCN6CCOCC6)o5)ccc34)cc2)nc1 [GW567145], which “%Inh” value is on record?
A: 0%

Q: With Cc1ccc(C)c(NC(=O)NC2CCN(c3ccnc(Nc4ccc(F)cc4)n3)C2)c1 (centres unmarked) [GSK1379720] as the compound, how does the “%Inh” value read?
A: 0%

Q: How did the “%Inh” value turn out when CCn1c(-c2nonc2N)nc2c(C#CC(C)(C)O)ncc(OCCCCN)c21.O=C(O)C(F)(F)F.O=C(O)C(F)(F)F [GSK507274] was run?
A: 0%

Q: For COc1cc2c(cc1OCCN1CCNCC1)ncc1c3ccc(C#N)cc3[nH]c21, which “%Inh” value is on record?
A: 3%

Q: With COc1cccc(C(=O)Nc2cccc(Oc3ccc4nc(NC(=O)C5CC5)cn4n3)c2)c1 as the compound, how does the “%Inh” value read?
A: 16%

Q: Which “%Inh” value does the source give for FC(F)(F)c1ccc(/C=C/c2cncnc2Nc2ccc3[nH]c(Cc4ccccc4)nc3c2)cc1 [GW709199] here?
A: 3%

Q: Which “%Inh” value does the source give for Cc1cccc(Nc2nc(N[C@H]3CCNC3)ncc2C(N)=O)c1.Cl [GSK2197149] here?
A: 0%

Q: With NCCCC(NC(=O)c1cc(Br)c(-c2ccnc3[nH]ccc23)s1)c1ccccc1.O=C(O)C(F)(F)F.O=C(O)C(F)(F)F (centres unmarked) [GSK1287544] as the compound, how does the “%Inh” value read?
A: 0%

Q: For CC(C)(C)c1ccc2nccc(Nc3cccc(O)c3)c2c1 [GW856795], which “%Inh” value is on record?
A: 0%

Q: Which “%Inh” value does the source give for c1ccc(-c2n[nH]cc2Nc2ccnc3ccccc23)nc1 [GW694077] here?
A: 0%

Q: Which “%Inh” value does the source give for COc1cccc(NC(=O)NC2CCN(c3ccnc(Nc4cc(OC)c(OC)c(OC)c4)n3)C2)c1 (centres unmarked) [GSK1379763] here?
A: 0%

Q: With COC(=O)Nc1nc2ccc(Oc3ccc(NC(=O)Nc4cc(C(F)(F)F)ccc4F)cc3)cc2n1C.Cl [GW692089] as the compound, how does the “%Inh” value read?
A: 16%

Q: Which “%Inh” value does the source give for COc1cccc(C2=C(Nc3ccc(Cl)c(C(=O)O)c3)C(=O)NC2=O)c1 [SB-390769] here?
A: 0%

Q: Which “%Inh” value does the source give for COc1cc(Nc2nccc(-c3c(-c4cccc(NC(=O)c5c(F)cccc5F)c4)nn4ccccc34)n2)cc(OC)c1OC [GSK323521] here?
A: 7%

Q: Which “%Inh” value does the source give for Cn1cc(-c2[nH]c3cc(NC(=O)[C@H](N)C4CCCCC4)cc4c3c2C=NNC4=O)cn1 here?
A: 0%

Q: For Nc1ncc(-c2cccnc2)c2scc(-c3ccc4c(c3)CCN4C(=O)Cc3ccccc3)c12 [GSK683281], which “%Inh” value is on record?
A: 0%

Q: How did the “%Inh” value turn out when CCCCc1nn2ncccc2c1-c1ccnc(Nc2ccc(N3CCN(C)CC3)cc2)n1 [GW684941] was run?
A: 43%

Q: With O=C(Nc1n[nH]c2cc(-c3ccoc3)ccc12)C1CC1 [SB-738481] as the compound, how does the “%Inh” value read?
A: 0%

Q: Cl.c1ccc(-c2ccc3c(Nc4ccc5[nH]ncc5c4)ccnc3c2)nc1 [GW440137] was tested. Which “%Inh” value did it give?
A: 0%

Q: With Cn1cc(-c2ccc3c(c2)CCN3C(=O)Cc2cccc(Cl)c2)c2c(N)ncnc21 [GSK2606590] as the compound, how does the “%Inh” value read?
A: 0%

Q: With COc1cccc(-c2ccc3c(NC(=O)C4CC4)n[nH]c3n2)c1 [SB-710903] as the compound, how does the “%Inh” value read?
A: 0%

Q: With Nc1ncc(-c2ccc3nccc(-c4ccncc4)c3c2)cc1S(=O)(=O)N1CCOCC1 [GSK1627798] as the compound, how does the “%Inh” value read?
A: 0%

Q: How did the “%Inh” value turn out when COc1cc(Nc2nccc(N3CCC(NC(=O)Nc4cccc(C(C)=O)c4)C3)n2)cc(OC)c1OC (centres unmarked) [GSK1379753] was run?
A: 0%

Q: How did the “%Inh” value turn out when COCCOCCOc1cc2ncc3c4ccc(C#N)cc4[nH]c3c2cc1OC was run?
A: 0%

Q: Which “%Inh” value does the source give for COc1ccc(Nc2nccc(NCCNC(=O)c3cc4ccccc4s3)n2)cc1 [GSK1379896] here?
A: 0%

Q: Which “%Inh” value does the source give for COC(=O)Nc1nc2cc(Oc3ccc(NC(=O)Nc4cc(C(F)(F)F)ccc4F)cn3)ccc2[nH]1.Cl.Cl [GW681170] here?
A: 34%

Q: Which “%Inh” value does the source give for O=C(Nc1n[nH]c2nc(-c3ccc(O)cc3)ccc12)C1CC1 [SB-710363] here?
A: 11%
